In article PMC5540273 (PLoS ONE, 2017):
Where “and” joins values, the source holds several entries; their conditions need not be identical. Identical values can stand only once. Like-named read-outs stand apart in the source and are kept apart here.

Experiments:
MYO3B = details: concentration: 1 μM, replicates: in singlicate, n = 1
NDR1 = test system: T1, NDR1; details: concentration: 1 μM, replicates: in singlicate, n = 1
T1 construct: gene STK38

NDR2 = details: concentration: 1 μM, replicates: in singlicate, n = 1
NEK10 = details: concentration: 1 μM, replicates: in singlicate, n = 1
NEK11 = details: concentration: 1 μM, replicates: in singlicate; n = 1
NEK1 = details: concentration: 1 μM, replicates: in singlicate, n = 1
NEK2 = details: concentration: 1 μM, replicates: in singlicate, n = 1
NEK3 = details: concentration: 1 μM, replicates: in singlicate, n = 1
NEK4 = details: concentration: 1 μM, replicates: in singlicate, n = 1
NEK5 = details: concentration: 1 μM, replicates: in singlicate, n = 1
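Also: KINOMEscan kinase panel screen.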

SMILES | %Inh (MYO3B) [%] | %Inh (NDR1) [%] | %Inh (NDR2) [%] | %Inh (NEK10) [%] | %Inh (NEK11) [%] | %Inh (NEK1) [%] | %Inh (NEK2) [%] | %Inh (NEK3) [%] | %Inh (NEK4) [%] | %Inh (NEK5) [%] | %Inh (MYO3B; 1 µM) | %Inh (NDR1; 1 µM) | %Inh (NDR2; 1 µM) | %Inh (NEK10; 1 µM) | %Inh (NEK1; 1 µM) | %Inh (NEK2; 1 µM) | %Inh (NEK3; 1 µM) | %Inh (NEK4; 1 µM) | %Inh (NEK5; 1 µM)
CN(C1=C(c2ccccc2)C(=O)NC1=O)c1ccccc1 [SB-334860] | 0 | 26 | 24 | 15 | 0 | 8 | 0 | 9 | 0 | 23 | – | – | – | – | – | – | – | – | –
Cc1cccc(-c2nc(Nc3ccc4ncsc4c3)c3ccccc3n2)n1 [GW867588] | 16 | 14 | 4 | 5 | 0 | 0 | 0 | 0 | 0 | 0 | – | – | – | – | – | – | – | – | –
CC(C)(C)n1cnc2c(N)ncnc21 [SKF-97359] | 5 | 0 | 0 | 12 | 14 | 0 | 0 | 42 | 0 | 0 | – | – | – | – | – | – | – | – | –
Cc1c(Cn2c(C)nn3c(=O)cc(N4CCOC(C)C4)nc23)cccc1C(F)(F)F (stereo not shown) [GSK2344444] | 0 | 0 | 0 | 2 | 0 | 0 | 3 | 0 | 22 | 0 | – | – | – | – | – | – | – | – | –
O=C(NCCNc1ccnc(Nc2ccc(F)cc2)n1)Nc1ccccc1F [GSK1379880] | 0 | 0 | 0 | 12 | 0 | 0 | 0 | 11 | 15 | 0 | – | – | – | – | – | – | – | – | –
Cc1cn2c(=O)cc(N3CCOCC3)nc2n1Cc1cccc(Cl)c1Cl [GSK2334006] | 0 | 10 | 0 | 10 | 0 | 0 | 14 | 0 | 4 | 14 | – | – | – | – | – | – | – | – | –
O=C(c1ccc(-c2cc(-c3c[nH]nc3-c3ccccn3)ccn2)cc1)N1CCOCC1 [GW812171] | 0 | 44 | 0 | 18 | 0 | 0 | 0 | 25 | 0 | 0 | – | – | – | – | – | – | – | – | –
NS(=O)(=O)c1cccc(-c2ccc3ncc(N4CCOCC4)nc3c2)c1 [GSK1535721] | 0 | 21 | 0 | 0 | 0 | 0 | 12 | 0 | 0 | 8 | – | – | – | – | – | – | – | – | –
O=c1cc(N2CCOCC2)nc2n(Cc3cccc(C(F)(F)F)c3)ccn12 [GSK2297543] | 0 | 16 | 7 | 0 | 0 | 0 | 0 | 0 | 0 | 0 | – | – | – | – | – | – | – | – | –
O=c1cc(N2CCOCC2)nc2n(Cc3cccc4ccccc34)ccn12 [GSK2333389] | 0 | 0 | 0 | 0 | 0 | 0 | 6 | 0 | 6 | 0 | – | – | – | – | – | – | – | – | –
COc1ccc(CNC(=O)NC2CCN(c3ccnc(Nc4ccc(OC)cc4)n3)C2)cc1 (stereo not shown) [GSK1379727] | 0 | 0 | 42 | 15 | 11 | 0 | 0 | 8 | 12 | 13 | – | – | – | – | – | – | – | – | –
CC(C)(CN)c1nc(-c2ccc(Cl)c(O)c2)c(-c2ccncc2)[nH]1.O=C(O)C(F)(F)F [SB-477794] | – | – | – | – | 0 | – | – | – | – | – | 0% and 47% | 40% and 49% | 63% and 52% | 19% and 24% | 0% and 100% | 12% and 0% | 26% and 0% | 21% and 10% | 13% and 3%
Fc1ccc(-c2ncn(CCCN3CCOCC3)c2-c2cccnc2)cc1 [SB-211743] | 17 | 33 | 10 | 14 | 0 | 0 | 0 | 15 | 0 | 0 | – | – | – | – | – | – | – | – | –
Cc1nnc(-c2ccc3occ(-c4ccc(C(C)O)cc4)c3c2)o1 (stereo not shown) | 0 | 18 | 55 | 30 | 0 | 0 | 0 | 3 | 0 | 0 | – | – | – | – | – | – | – | – | –
CN1c2ccc(NCc3ccc(F)cc3)cc2-c2c(cnn2C)S1(=O)=O | 0 | 22 | 0 | 2 | 0 | 0 | 0 | 33 | 0 | 0 | – | – | – | – | – | – | – | – | –
O=C1Cc2cc(Nc3nc(NCc4cccc(S(=O)(=O)C(F)(F)F)c4)ncc3C(F)(F)F)ccc2N1 | 0 | 9 | 0 | 36 | 0 | 10 | 9 | 12 | 5 | 14 | – | – | – | – | – | – | – | – | –
O=C(Nc1n[nH]c2cc(-c3cccc(F)c3)ccc12)C1CC1 [SB-735464] | 0 | 25 | 11 | 0 | 37 | 0 | 0 | 23 | 14 | 0 | – | – | – | – | – | – | – | – | –

SMILES | %Inh (MYO3B) [%] | %Inh (NDR1) [%] | %Inh (NDR2) [%] | %Inh (NEK10) [%] | %Inh (NEK11) [%] | %Inh (NEK1) [%] | %Inh (NEK2) [%] | %Inh (NEK3) [%] | %Inh (NEK4) [%] | %Inh (NEK5) [%] | %Inh (MYO3B; 1 µM) | %Inh (NDR1; 1 µM) | %Inh (NDR2; 1 µM) | %Inh (NEK10; 1 µM) | %Inh (NEK1; 1 µM) | %Inh (NEK2; 1 µM) | %Inh (NEK3; 1 µM) | %Inh (NEK4; 1 µM) | %Inh (NEK5; 1 µM)
CN1c2ccc(CNc3ccc(F)cc3)cc2-c2c(cnn2C)S1(=O)=O | 0 | 16 | 0 | 0 | 0 | 1 | 0 | 28 | 0 | 0 | – | – | – | – | – | – | – | – | –
Cc1cccc(-c2nc(-c3ccc(S(C)(=O)=O)cc3)sc2-c2ccncc2)c1 | 0 | 0 | 14 | 0 | 0 | 8 | 0 | 61 | 0 | 3 | – | – | – | – | – | – | – | – | –
O=C(NCCNc1ccnc(Nc2ccc(F)cc2)n1)c1cc2ccccc2s1 [GSK1379874] | 0 | 0 | 0 | 7 | 0 | 0 | 0 | 4 | 0 | 0 | – | – | – | – | – | – | – | – | –
COc1ccc(Nc2ncc(C#N)c(Nc3ccccc3C(N)=O)n2)cc1N1CCN(C)CC1.Cl [GSK1558669] | 0 | 98.8 | 75 | 94.1 | 97.5 | 91.6 | 99.6 | 93.5 | 94.7 | 100 | – | – | – | – | – | – | – | – | –
Cc1c2ccc(N(C)c3ccnc(Nc4cccc(S(N)(=O)=O)c4)n3)cc2nn1Cc1ccccc1.Cl.Cl [GW787226] | 41 | 51 | 1 | 0 | 0 | 32 | 0 | 22 | 6 | 0 | – | – | – | – | – | – | – | – | –
CC(C)Oc1ccc2c(-c3ccnc(Nc4ccc(N5CCN(C)CC5)cc4)n3)cnn2n1 [GW696155] | 0 | 86 | 52 | 97.6 | 86 | 86 | 93.3 | 98.5 | 10 | 100 | – | – | – | – | – | – | – | – | –
Cc1nnc(-c2ccc(C)c(-c3ccc(C(=O)Nc4ccc(NS(C)(=O)=O)cc4)cc3)c2)o1 [GW702865] | 0 | 20 | 18 | 6 | 33 | 0 | 0 | 0 | 0 | 8 | – | – | – | – | – | – | – | – | –
NS(=O)(=O)CCc1cccc(Nc2nccc(-c3c(-c4cccc(NC(=O)c5c(F)cccc5F)c4)nn4ccccc34)n2)c1 [GSK336735] | 4 | 18 | 0 | 7 | 0 | 0 | 22 | 0 | 19 | 8 | – | – | – | – | – | – | – | – | –
c1ccc(-c2cc(-c3c[nH]nc3-c3ccccn3)ccn2)cc1 [GW576604] | 0 | 17 | 23 | 19 | 3 | 0 | 0 | 2 | 0 | 0 | – | – | – | – | – | – | – | – | –
Nc1nc(-c2ccc3c(N)n[nH]c3c2)cc(N2CCCC2)n1 [GSK2227430] | 7 | 14 | 0 | 0 | 0 | 12 | 0 | 5 | 0 | 0 | – | – | – | – | – | – | – | – | –
CN(C(=O)c1ccc(-c2cc(-c3c[nH]nc3-c3ccccn3)ccn2)cc1)C1CCOCC1 [GW810083] | 0 | 3 | 0 | 0 | 9 | 0 | 0 | 16 | 0 | 7 | – | – | – | – | – | – | – | – | –
COc1ccc(S(=O)(=O)NC2CCN(c3cc(C)nc(Nc4cccc(C#N)c4)n3)CC2)cc1.O=C(O)C(F)(F)F [GSK1653539] | 0 | 35 | 0 | 23 | 0 | 0 | 3 | 0 | 0 | 2 | – | – | – | – | – | – | – | – | –
Cn1ccc2ncnc(Oc3ccc(NC(=O)Nc4ccncc4)c(Cl)c3)c21 | 13 | 0 | 17 | 14 | 0 | 0 | 0 | 24 | 0 | 3 | – | – | – | – | – | – | – | – | –
C[C@@H](Oc1cc(-n2cnc3ccc(NC(=O)NC(C)(C)C)cc32)sc1C(N)=O)c1ccccc1Cl [GSK346294] | 0 | 17 | 17 | 0 | 0 | 0 | 5 | 5 | 0 | 26 | – | – | – | – | – | – | – | – | –
CNc1ncnc2[nH]ncc12 [SKF-18355] | 34 | 46 | 23 | 16 | 0 | 0 | 0 | 26 | 0 | 0 | – | – | – | – | – | – | – | – | –
CCCCCc1nc2c(N)ncnc2n1CCCCC [SKF-97255] | 10 | 31 | 7 | 16 | 0 | 18 | 0 | 28 | 0 | 0 | – | – | – | – | – | – | – | – | –
O=c1cc(N2CCOCC2)nc2n(Cc3cccc(F)c3)ccn12 [GSK2297430] | 0 | 0 | 0 | 24 | 0 | 0 | 0 | 0 | 0 | 0 | – | – | – | – | – | – | – | – | –
